Test results as given in the supplement of paper PMC6555819.

How the values were obtained:
Test in all cases: PBM binding z-score (relative to random genomic background probes); higher = stronger binding; sequences stand for … in GC…GCGATTGACAGCGTAGAATGAAGG
[1] = test system: RARb homodimer (NR concentration 270 nM)
How it was run: (§1)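 Binding z-scores take random background probes as their reference. They come from custom Agilent 4×180K protein-binding microarrays incubated 1 h with ligand-free nuclear receptor dimers, with antibodies against each partner (one per run) detecting binding. Scanned fluorescence was regression-normalized.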

[2] = test system: RARg:RXRa (NR concentration 270 nM, RXRa partner concentration 90 nM)
How it was run: as §1

[3] = test system: RARg homodimer (NR concentration 270 nM)
How it was run: as §1

[4] = test system: RXRa DBDmut IVT, anti-RXR (DBD mutation: RXRa K156A/R161A, NR concentration 90 nM)
How it was run: as §1

[5] = test system: RXRa homodimer (NR concentration 180 nM)
How it was run: as §1

[6] = test system: THRa:RXRa (NR concentration 90 nM, RXRa partner concentration 90 nM)
How it was run: as §1

[7] = test system: THRa homodimer (NR concentration 90 nM)
How it was run: as §1

[8] = test system: VDR homodimer (NR concentration 270 nM)
How it was run: as §1

Sequence	PBM binding z-score [1]	PBM binding z-score [2]	PBM binding z-score [3]	PBM binding z-score [4]	PBM binding z-score [5]	PBM binding z-score [6]	PBM binding z-score [7]	PBM binding z-score [8]
CCTCGGAGGACAACAGGAGGCCAGAGCTGCCAGA	0.662	0.553	1.08	-0.152	-0.394	0.476	-0.155	-0.208
ACTAGTTGGTCAGCCGAGGTCACACACAATTCGG	4.36	4.25	4.08	0.998	4.34	5	4.33	4.04
ATATGTAGGTTATCGGGTCATTCAATTTGCGCAT	3.35	3.52	2.68	1.57	3.4	3.59	2.86	2.76
CCTAGTTGGTCACGGTCACACACGCTATAGGTAC	2.79	1.84	2.25	1.13	0.982	1.05	1.4	0.987
CGACCAAGGTGAACAAGGTCGTTGATTACTATTC	2.12	1.92	1.56	0.907	2.13	3.35	1.68	1.82
CAAACTAGGTCCAGAGGTCAAAGTCCGCTTCCCG	4.66	5.31	4.62	2.53	6.34	3.75	1.72	4.18
TCATATAGGTAAACAGGTGAATGTCCGTAAGTTA	0.605	0.347	0.272	1.27	1.03	0.567	0.511	0.283
GCTTGTAGATCAAGGTTAATAAAGACTAAGCTAA	0.0389	0.0476	0.168	-0.167	0.452	1	-0.489	-0.152
ATATGTAGGTTACATCCGGGACATTCAGGCTATG	0.852	1.56	1.27	0.669	1.27	2.66	1.46	0.967
ATCCAAAGGTCGACGAGGTGAGTATACACCGTTT	3.09	4.27	4.1	1.22	4.44	3.66	1.12	0.772
CCATACGGGTCACGAGGTTATAGCACGACGAGCG	3.99	6.02	5.35	1.27	7.38	3.55	1.09	2.45
CATACAGGGTCAGCTACGCCAGAGTAGGGACGGC	2.9	4.44	4.43	1.69	4.11	2.73	0.834	1.09
CCTAGCAGGCCAATCTGGGTCGCTCAAGGCTTGA	0.548	0.673	-0.21	-0.847	0.755	2.75	-0.707	-0.559
CCTTACGGGCCACTCCAGGTTATAGCATCGGAGT	0.457	0.099	0.515	-0.62	-0.0369	2.62	0.204	0.0382
TATACAGGGTCAACGGCCAGAGTACGAATGTCGA	3.43	5.83	5.47	2.75	6.28	3.46	1.05	2.95
CCTGCTAGGTCATGGTCAGCTATTCTACAGTATG	3.14	3.88	4.48	2.05	2.65	2.93	1.28	0.248
CTAACGAGGGCATGAGTTGATAGCAAATGCCGAT	0.671	1.31	1.61	2.41	1.06	1.2	0.0031	1.43
GCATATAGGCAATACAAGGTGAAAGTCCGATTGT	0.688	0.477	0.305	0.168	0.621	3.17	0.6	-0.0976
AGAATGAGGTTAAGATCAGGGACACAGAATACAT	1.6	2.36	2.14	1.14	2.48	3.39	2	1.12
CGTCCAAGGTCAAGGTAAGTGAAAGAGACTCGAA	4.02	6.03	7.08	3.26	5.48	3.97	2.14	1.56
CGAACGAGGGCATGCGTTGATAGCAAATGCCGAT	0.766	1.03	1.55	2.39	0.91	0.988	-0.0968	1.21
TCATATAGGTAAAAGGTGACAGTCGGTGTGGTAA	1.71	1.48	0.836	1.66	2.28	1.4	0.394	0.0898
CGAACTAGGTCAGAACAGGACAGTGGAGGATGAT	2.31	2.47	3.32	0.671	1.4	3.33	0.46	0.198
CCTCCTAGGTCAATGGTCAGCTAAAGCAGCTCGC	3.17	3.66	4.2	1.03	2.16	2.61	1.17	0.912
CTCGAAAGGTCGGTTAAGGTGAGTATACGGATAA	2.84	2.94	3.26	0.811	2.41	4.88	2.1	0.781
CCTACTGGGCCATTCAGAGGTCATTAATCATATG	3.81	4.21	2.91	0.793	3.48	3.13	1.35	3.11

Sequence	PBM binding z-score [1]	PBM binding z-score [2]	PBM binding z-score [3]	PBM binding z-score [4]	PBM binding z-score [5]	PBM binding z-score [6]	PBM binding z-score [7]	PBM binding z-score [8]
CGACCTAGGTCATCCAGGACAGTGAATACATTGA	3.41	4.75	4.97	2.6	3.37	4	2.18	2.5
ACAGGCAGGTGATGAAGGTAACTCAGGCTATCAT	0.415	-0.159	0.118	-0.414	0.0459	0.973	0.276	-0.29
GCATATAGGTATTACAAGGTGAAAGTCCGATTGT	0.63	0.464	0.464	0.414	0.523	3.76	1.14	-0.251
ATATGTAGGTTAAGGGGCATTCAGGTTGGTTCGC	2.06	1.58	1.19	1.17	1.85	1.82	1.46	2.03
GCTGCTAGGTCAACTGATTGTCAGCTAAAGCTCG	3.35	4.28	4.95	1.3	2.55	2.89	0.691	0.00113
CCTCGGAGGACAACAGCAGGTCAGAGCTGCCAGA	2.46	2.16	2.22	0.024	0.692	2.01	0.482	0.0855
AGTCAAAGTTCATCTAGTTAACGTAAGATATGCT	3.73	5.37	5.78	4.8	4.19	2.13	-0.607	5.21
CCTGCTAGGGCAATGGTCAGCTAAAGCAGCTCGC	0.431	0.176	0.604	-0.414	-0.159	-0.164	-0.86	-0.814
CGAACCAGGTCAAGGACAGTGAATCTCCGCACGC	3.09	3.99	4.33	2.23	3.47	3.82	2.79	1.05
CGTCAAAGTTCAACCAAGGTAACGTAAAGCACGC	4.13	5.85	6.21	4.5	4.98	5.14	1.18	4.3
AGAATGAGGTTAATAAGATCAGGGAATTGCGGTC	0.992	1.32	1.09	1.16	1.82	2.04	0.762	0.247
TCTTGCAGATCAAGCAGGTTAAGAAAGCCTGAGT	-0.292	-0.332	-0.629	0.253	-0.0969	0.0949	-0.484	-0.141
CCTTGTTGGTCAGGAGGTCACACACCGGATATGA	4.42	4.76	4.32	0.608	4.89	3.33	2.47	2.17
TCTATTAGTTGATTAGGGGAACCGAAACAGCGGA	0.155	0.431	0.32	1.67	0.729	0.257	0.319	0.458
TCGACTAGGTTAGGGGCATTCAGAATGGCGTCGA	0.889	0.355	0.408	0.884	0.798	1.03	0.253	0.473
TCTAGTTGGTCAAAGGTCACACCCTCGAAATGCG	5.03	6.9	6.12	2.29	8.03	4.02	2.2	3.2
GCTTGTAGATAAAGGTTAAGAAAGACTAAGCTAA	0.948	1.29	1	-0.0132	1.86	1	-0.76	-0.0184
TAGCCTAGGTCATGCGGGCCAGTCTAGTGTCGGC	2.8	3.86	4.19	0.255	2.42	2.75	0.583	0.569
AGAATGAGGTTATACGGAGATCAGGGAAGAAAGT	1	1.95	1.1	1.68	2.26	2.33	0.836	0.95
CCACACAGGTGAGAAGGTAACTCAGCCTCGATTA	0.713	0.766	0.648	0.395	0.675	0.428	0.324	-0.221
GCGACTGGGGTATCAGCAGGTTACCATAACTTAA	0.852	0.223	-0.199	-0.351	0.229	1.82	-0.0503	-0.333
CCGACTGGGGCAAGGATACCATAACGCACAGCCA	0.07	0.225	0.802	-0.717	0.232	-0.00683	0.154	-0.376
ATCTCTAGGTAAAGATAGATCAGTGAATGCAAAT	-0.493	0.264	0.561	-0.154	-0.137	0.0339	-0.214	-0.0693
CGTCCAAGGGCAAAGGTCAGTGAAGAGATGACGG	4.71	6.32	5.49	1.64	6.15	3.45	0.298	1.34
CCTGCTAGGTCAGGGTCAGCTAATCTACAGTATG	4.16	4.45	5.23	1.37	4.03	3.48	1.81	1.01
CGAACTAGGTCCTCCAGGACAGTGAATACATTGA	-0.151	0.0122	0.149	0.211	0.00298	1.41	0.816	-0.221
